# From PubChem BioAssay
# Assay: binders of probe aFGF2 on microarray, primary screen, stem cell growth factor project, biochemical, small-molecule microarray, fluorescence 635/667 (AID 1067);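 note: measures binding of biotinylated aFGF2 protein to printed compounds on slides; z-score merges feature fluorescence and signal-to-noise across triplicate slides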
# Conditions: higher = more signal
row,SMILES,composite z-score
1,COCC(=C=CC[C@H](O)c1ccccc1OCCO)C[C@H](O)c1cc(Cl)cc(Cl)c1O,-0.129
2,C=CCC(OC(C)=O)[C@@H]1[C@@H](N(Cc2ccc(-c3ccccc3)cc2)C(=O)Cc2ccc(F)cc2)c2cc(OCCCO)ccc2N1C(=O)c1ccc(-c2ccccc2)cc1 (stereo not given in full),-0.0145
3,COCCOC(=O)N1C(=O)[C@@]2(c3cc(C#CC4=CCCCC4)ccc31)[C@H](c1ccc(O)cc1)N1[C@H](c3ccccc3)[C@H](c3ccccc3)OC(=O)[C@H]1[C@@H]2C(N)=O,-0.0899
4,O=C1O[C@H](c2ccccc2)[C@H](c2ccccc2)N2[C@H]1[C@@H](C(=O)O)[C@]1(C(=O)Nc3ccc(C#CCCO)cc31)[C@H]2c1ccc(O)cc1,0.0248
5,O=C(NCc1ccccc1)[C@@]1(Cc2ccccc2)N=C(c2ccc(OCCCO)cc2)O[C@H]1c1ccccc1,0.0557
6,CCOC(=O)C[C@H]1[C@H](OC(=O)c2cc3ccccc3oc2=O)[C@@H](NC(=O)Cc2ccc(OC)cc2)c2cc(OCCCO)ccc2N1C(=O)c1ccccc1,-0.076
7,COc1ccc([Si](C)(C)[C@H]2[C@H](CCO)O[C@@]3(C(=O)N(C)c4c(Br)cc(C)cc43)[C@@H]2C)cc1,-0.116
8,CN(C)C(=O)[C@@]1(Cc2ccccc2)N=C(c2ccc(OCCCO)cc2)O[C@H]1c1ccccc1N=[N+]=[N-],0.061
9,CC(=O)NCCCC[C@@H]1NC(=O)[C@@H]2C[C@H](C(=O)NCCCCCCNC(=O)CS)[C@H](c3cccc(OCCO)c3)N2C1=O,-0.0212
10,CN(C)CCCNC(=O)[C@@]1(C)c2ccccc2C(=O)N(Cc2cc(F)cc(C(F)(F)F)c2)[C@H]1c1ccc(CO)cc1,-0.144
11,O=C1C[C@]2(c3ccc([N+](=O)[O-])cc3)C(=O)N(CCN3CCOCC3)c3cc(CO)ccc3[C@H]2N1C1CCCCC1,-0.162
12,COC(=O)C=C(CC(O)c1cccc(Cl)c1)OC (stereo not given),0.54
13,COc1ccc(CCN2C(=O)[C@@]3(c4ccc([N+](=O)[O-])cc4)CC(=O)N(C4CCCCC4)[C@@H]3c3ccc(CO)cc32)cc1,-0.148
14,O=C1C2C=CC(C(O)C(c3ccccc3)c3ccccc3)N(n3cnnc3)C2C(=O)N1Cc1ccccc1 (stereo not given),0.129
15,O=C1c2ccccc2[C@@]2(Cc3ccccc3N(CCN3CCOCC3)C2=O)[C@H](c2ccc(CO)cc2)N1Cc1ccccc1,-0.166
16,CC(C)(C)OC(=O)CC[C@]1(C(=O)NCC(O)CO)COC(c2ccc(OCCCO)cc2)=N1 (stereo not given in full),-0.0551
17,CN1C(=O)[C@]2(Cc3ccccc3)N=C(c3ccc(OCCCO)cc3)O[C@@H]2c2ccccc21,-0.0333
18,O=C1OCCC/C=C\[C@H]2OC34C=CCN(Cn5nnc6ccccc65)C(=O)[C@H]3N(CCO)C(=O)[C@@H]4C12 (stereo not given in full),-0.206

row,SMILES,composite z-score
1,CC(C)C(=C=CC[C@@H](O)c1ccccc1OCCO)CCO,-0.115
2,N#Cc1ccc(NN2C(C(O)c3c(F)cccc3Cl)C=CC3C(=O)N(c4ccccc4)C(=O)C32)cc1 (stereo not given),0.199
3,COC(=O)[C@@]1(Cc2ccccc2)[C@H]2c3cc(C(=O)N4CCCC4)n(Cc4cccc5ccccc45)c3C[C@H]2CN1C(=O)c1ccccc1,0.705
4,COCC(=C=CC[C@@H](O)c1ccccc1OCCO)C[C@@H](O)c1cc(Cl)cc(Cl)c1O,-0.0276
5,C=CCOC(=O)[C@@H]1[C@H]2C(=O)O[C@H](c3ccccc3)[C@H](c3ccccc3)N2[C@H](c2ccc(OCCOC(=O)[C@@H]3C[C@@H]4C(=O)N[C@@H](Cc5ccccc5)C(=O)N4[C@@H]3c3ccc(O)cc3)cc2)[C@@]12C(=O)Nc1ccc(I)cc12,-0.0944
6,C[C@@H]1ON(c2cccc(C(=O)OC(C)(C)C)c2)[C@H](c2ccc(Br)cc2)[C@H]1C(=O)N1C(=O)OC[C@H]1Cc1ccccc1,-0.031
7,O=C1OCCC=C[C@H]2OC34C=CCN(CCN5CCOCC5)C(=O)[C@H]3N(CCCCCCO)C(=O)[C@@H]4C12 (stereo not given in full),-0.147
8,C=CC[C@@]1(C(N)=O)N=C(c2ccc(OCCCO)cc2)O[C@@H]1c1ccccc1CN=[N+]=[N-],-0.0193
9,C=CCOC(=O)[C@H]1[C@@H]2C(=O)O[C@@H](c3ccccc3)[C@@H](c3ccccc3)N2[C@@H](c2ccc(OCCOC(=O)[C@H]3C[C@H]4C(=O)N[C@@H](CC(C)C)C(=O)N4[C@H]3c3ccc(O)cc3)cc2)[C@]12C(=O)Nc1ccc(I)cc12,-0.0355
10,CCCCN1CC=CC23O[C@@H]4/C=C\CCC(C)OC(=O)C4[C@H]2C(=O)N(CCCCCO)[C@@H]3C1=O (stereo not given in full),-0.132
11,COc1ccc(C(O)C2C=CC3C(=O)NC(=O)C3N2Nc2ccccn2)c2ccccc12 (stereo not given),0.0467
12,C=C(COC)/C(=C/C[C@H](OC(=O)c1ccncc1)c1ccc(OCCO)cc1)c1cnc2ccccc2c1,0.0485
13,C=C(C)C1C(=C)CN([C@H](CO)c2ccccc2)C1=O (stereo not given in full),-0.132
14,C=CCC(OC(C)=O)[C@@H]1[C@@H](N(Cc2ccc(-c3cccc(C(F)(F)F)c3)o2)C(=O)Cc2ccc(F)cc2)c2cc(OCCCO)ccc2N1C(=O)Cc1ccc(OC)cc1 (stereo not given in full),-0.0971
15,CC(C)c1ccc(NN2C(C(O)c3cc(C(F)(F)F)cc(C(F)(F)F)c3)C=CC3C(=O)N(c4ccccc4)C(=O)C32)cc1 (stereo not given),-0.0165
16,COc1ccc([Si](C)(C)[C@H]2[C@H](CCn3cc([C@H](O)c4ccccc4)nn3)O[C@@]3(C(=O)N(Cc4cccc(N5CCOC5=O)c4)c4ccccc43)[C@@H]2C)cc1,-0.003
17,Cc1ccc(S[C@]2(C(=O)NCC(C)C)CC(=O)N(Cc3cc(C(F)(F)F)cc(C(F)(F)F)c3)[C@@H]2c2ccc(CO)cc2I)cc1,-0.113
